Data from PubChem BioAssay (NCI).
About 83,000 compounds went through this panel and 20% of them were active in at least one assay; those are over-represented in the sample as a whole.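 Growth was measured after 48 h exposure to one concentration of compound in 96-well plates. Values under 10 count as active.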 Activity calls are given as the source filed them.

system: SK-OV-3 ovarian; assay: NCI-60 one-dose screen, 48 h (100 = growth as untreated, 0 = no growth, -100 = all killed); conditions: 10 µM unless noted

Row | SMILES | growth
1 | O=C1CN(Cc2ccc(C(=O)NO)cc2)C(=O)[C@@H](Cc2ccccc2)N1 | 96.5% (inactive)
2 | CCCCCN(CCCCC)CCCCCCCCN1CCCc2ccccc21 | 106% (inactive)
3 | CC1Cc2c(Cl)ncnc2N(C)c2ccc(O)cc21 (centres undefined) | 31.7% (inactive)
4 | FC(F)(F)c1ccc2c(c1)Sc1ccccc1N2 | 105% (inactive)
5 | Cc1ccc2c(n1)C(=O)C(Cl)=C(Nc1ccc(N3CCN(C)CC3)cc1)C2=O | 89.9% (inactive)
6 | CCOc1cc(/C=N\NC(=O)N/N=C/c2ccc(O)c(OCC)c2)ccc1O | 16.2% (inactive)
7 | C1=C[C@H]2O[C@@H]1c1ccc3[nH]ccc3c12 | 98.7% (inactive)
8 | CC1(C)CC[C@]2(C(=O)O)CC[C@]3(C)[C@H](CC[C@@H]4[C@@]5(C)CCC(=O)C(C)(C)[C@@H]5CC[C@]43C)[C@H]2[C@H]1OC(=O)C(F)(F)F | -2.75% [100 µM] (active)
9 | [2H]C1([2H])CCN(C(=O)C2CC2)c2cc(NS(=O)(=O)c3ccc(-c4cccc(C(N)=O)c4)cc3)ccc21 | 26.1% (inactive)
10 | CCOC(=O)c1sc2nc(-c3cc(OC)c(OC)c(OC)c3)nc(N3CCOCC3)c2c1C | 56.1% (inactive)
11 | O=C(CCN1CCCCC1)c1ccc(Cl)cc1 | 103% (inactive)
12 | O=C1CC(C(F)(F)F)Cc2nc3ccc(Br)cc3cc21 (centres undefined) | 85.7% (inactive)
13 | NC(=O)c1cccc(-c2ccc(S(=O)(=O)Nc3ccc4c(c3)N(C(=O)C3CC3)CCC4)cc2)c1 | 38.2% (inactive)
14 | CCOC(=O)CCC[P+](c1ccccc1)(c1ccccc1)c1ccccc1 | 98.9% (inactive)
